Test results from PubChem BioAssay AID595 (National Center for Advancing Translational Sciences (NCATS), 2007).
Screen size: about 71,000 compounds; about 310 (0.44%) were called active. Roughly 5% stayed inconclusive and do not appear here. Calls follow the shape of the dose curve; as a rule, active = well fitted curve in either direction with a large enough effect; inconclusive = small, poorly fitted or top-dose-only effect, or another doubt; inactive = flat fitted curve, though single readings scatter. What follows is part of a selection rich in actives, with near analogues and random picks from the rest.

Test system: Hsp90 C-terminal peptide / TPR2A (Hop) interaction, human
Assay: qHTS Assay for Disrupters of an Hsp90 Co-Chaperone Interaction
Conditions: AlphaScreen TPR2A-His6 binding biotin-Hsp90 C-terminal peptide; series mostly up to 57 µM; activity change, negative = inhibition: at the top concentration
Description: NIH Chemical Genomics Center [NCGC]
NIH Molecular Libraries Screening Centers Network [MLSCN]
Hsp90 (heat shock protein 90) is the essential molecular chaperone and it accounts for 1-2% of all cytosolic proteins and is critical for the activity of diverse cellular proteins that are involved in a variety of cellular processes, including development, cell cycle, and steroid hormone signaling. Its client proteins include signaling kinases such as IGF1R, Akt, v-Src, Raf-1; regulators of cell survival such as Bcr-Abl; and transcription factors such as mutated p53, estrogen and progesterone receptors. Hsp90 has emerged as an important target for cancer treatment due to its essential role in maintaining transformation and regulating the function of oncogenic signaling proteins.
The in vivo function of Hsp90 is regulated by the binding and hydrolysis of ATP at its N-terminal. Geldanamycin binds to ATP site and inhibit Hsp90 function. Geldanamycin and its analogues are under clinical trials in cancer patients.
This domain contains the binding site for tetratricopeptide repeat (TPR) domains on HOP (Hsp Organizing Protein). TPR is a structural motif used by a significant number of cochaperones by which the in vivo function of Hsp90 is regulated. TPR2A on HOP binds specifically to MEEVD motif of the C-terminal of Hsp90.
A homogeneous AlphaScreen is developed to assess the interaction between TPR2A and MEEVD motif of the C-terminal of Hsp90 by using the isolated TPR2A domain and a synthesized 20mer Hsp90 C terminal peptide. AlphaScreen is two bead-based proximity-dependent chemical energy transfer luminescent assay platform. TPR2A-His-6 and biotinylated Hsp90 C terminal peptide will bring streptavidin donor beads and nickel chelate acceptor beads to a proximity range (less than 200 nm), and subsequently lead a chemical luminescent reaction upon exciting donor beads with 680 nm laser. Inhibition of TPR2A and MEEVD motif interaction by small molecules could attenuate or abolish this chemical luminescent reaction.
Counter screening: Biotinylated-His-6 (PerkinElmer) can be utilized as a counter screen, as it serves as a linker to bring streptavidin beads and nickel chelate beads together. The counter screen can exclude alpha screen platform false positives due to small molecules being metal chelators, biotin analogues and imidazole analogues, or due to interfering with oxygen release from donor beads. Such an assay should be utilized to qualify any activity observed in this screen.
NCGC Assay Protocol Summary:
The assay was performed on 1536-well white plate (untreated solid bottom). Liquids were dispensed by 1536-well plate washer (Kalypsys, San Diego, CA). Plates were read on EnVision (PerkinElmer, Boston, MA).TPR2A-His6 was produced using a bacteria expression system and purified using a well developed method (Ghosh et al., 2000). Hsp90 C terminal 20-mer peptide with or without an N-terminal biotin group are synthesized using automated solid phase synthesis by the Yale Keck facility. The composition of assay buffer was (in mM) 25 HEPES, 100 KCl, 2 MgCl2 and 2 DTT; 0.1% BSA and 0.01% Tween-20. TPR2A-His6 binding to biotin-Hsp90 will bring streptavidin donor beads and nickel chelate acceptor beads (PerkinElmer) together and can be measured by Alpha reading by EnVision (PerkinElmer). Free Hsp90 blocks biotin-Hsp90 binding to TPR2 and serves as a positive control in the current asssay.
The assay was performed at room temperature. All compounds were screened as titrations from […] to 46 uM final concentration. The assay was performed in 1536-well format plates (untreated white solid bottom, Corning Inc.) as follows:
Sequence,Parameter,Value,Description
1,Reagent,3 uL TPR2A-His6,Final concentration was 5nM
2,Compound,23 nL,Final titration was from 0.7 nM to 46 uM
3,Time,15 minutes,Room temperature
4,Reagent,1 uL biotin-Hsp90,With and without free Hsp90. Final concentration was 10 nM for biotin-Hsp90 and 10uM for free Hsp90.
5,Time,1 hour,Room temperature
[…]
% is scaled to controls: 0 for no effect and ±100 for the full control effect; potency is read from the fitted curve at half-maximal effect.

Row | SMILES | activity change, negative = inhibition | Potency
1 | O=C(NCC12CC3CC(C1)CC(CNC(=O)N1CCCC1)(C3)C2)N1CCCC1 | -1.73% (inactive) | 
2 | COc1ccc2[nH]cc(CCNc3ncnc4ccc(-c5ccccc5CN(C)C)cc34)c2c1 | -21.4% (inactive) | 
3 | Cc1n[nH]c(C)c1S(=O)(=O)N1CCCC(C(=O)NCC2COc3ccccc3O2)C1 (stereo not drawn) | -0.626% (inactive) | 
4 | Cc1ccnc(NC(=O)c2ccc(NC(=O)c3ccco3)cc2)c1 | -4.27% (inactive) | 
5 | CN(C)c1ccc(-c2nc(NCCN3CCOCC3)c3ccccc3n2)cc1 | -7.7% (inactive) | 
6 | Cn1cccc1C(=O)N1CCC[C@@]2(CCN(Cc3nccs3)C2)C1 | -5.4% (inactive) | 
7 | Nc1ccccc1N | inactive | 
8 | c1ccc(CNc2ncncc2-c2cccnc2)cc1 | -8.1% (inactive) | 
9 | O=c1c(-c2ccc(F)cc2)nc2cncnc2n1-c1ccccc1 | -0.766% (inactive) | 
10 | C[C@@H]1O[C@@H](O[C@@H]2[C@@H](O)[C@H](OCCc3ccc(O)c(O)c3)O[C@H](CO[C@@H]3O[C@H](CO)[C@@H](O)[C@H](O)[C@H]3O)[C@H]2OC(=O)/C=C/c2ccc(O)c(O)c2)[C@H](O)[C@H](O)[C@H]1O | -0.838% (inactive) | 
11 | C[C@H](CCC(=O)O)[C@H]1CC[C@@H]2[C@H]3CC[C@H]4C[C@H](O)CC[C@@]4(C)[C@@H]3CC[C@@]21C | -0.844% [at 11 µM] (inactive) | 
12 | CC(=O)Nc1ccc(S(=O)(=O)N2CCC(N(C)CCC(C)C)CC2)cc1 | -3.29% (inactive) | 
13 | O=C(c1ccncc1)N1CCC2(CCN(Cc3cc(C(F)(F)F)cc(C(F)(F)F)c3)CC2)CC1 | -0.985% (inactive) | 
14 | CC(C)Cn1c(CN(Cc2ccccc2)Cc2ccccc2)nc2c1c(=O)n(C)c(=O)n2C | 2.13% (inactive) | 
15 | O=C1CCCc2c1[nH]c1ccc(Br)cc21 | -0.77% (inactive) | 
16 | N[C@H](C(=O)O)c1ccc(C(=O)O)c(O)c1 | -1.81% (inactive) | 
17 | Cc1c(O)c(Br)c(C)c(O)c1Br (tested in a mixture with another compound) | -3.86% [at 11 µM] (inactive) | 
18 | O=C(O)c1cccc(S(=O)(=O)NCCO)c1 | -3.23% [at 11 µM] (inactive) | 
19 | CC(C)NC(=O)N1CC[C@@]2(CCCN(C(=O)c3ccco3)C2)C1 | 1.72% (inactive) | 
20 | CC/C=C/C/C=C/C/C=C/CCCCCCCC(=O)OCC | 1.86% (inactive) | 
21 | COc1ccc(-n2c(=O)c(-c3cn(C)c4ccccc34)nc3cnc(OC)nc32)cc1 | -7% (inactive) | 

Row | SMILES | activity change, negative = inhibition | Potency
22 | COc1ccc(Cl)cc1NC(=O)C1CC(=O)N(c2ccc(F)cc2)C1 (stereo not drawn) | -6.06% (inactive) | 
23 | CCOC(=O)CNC(=O)CSc1nnc(-c2cccc(OC)c2)n1CC | 0.037% (inactive) | 
24 | Cc1nc2cnc(N3CCNCC3)nc2n(CCc2ccccc2)c1=O | -7.4% (inactive) | 
25 | CC(C)(O/N=C(\C(=O)N[C@@H]1C(=O)N2C(C(=O)[O-])=C(C[n+]3ccccc3)CS[C@@H]12)c1csc(N)n1)C(=O)O | -6.49% [at 26 µM] (inactive) | 
26 | CCOC(=O)c1c(NC(=O)CSc2nnc(Cc3csc(N)n3)n2C)sc(C)c1C |  | 25.1 µM (active)
27 | COc1cccc(-n2c(SCC(=O)NC3CCCCC3)nc3n[nH]c(C)c3c2=N)c1 | -1.24% (inactive) | 
28 | CCn1c(=N)c(C(=O)NCCCOC)cc2c(=O)n3cccc(C)c3nc21 | -6.79% (inactive) | 
29 | O=c1c(-c2cccs2)nc2cnc(Oc3ccccc3)nc2n1-c1ccccc1 | -6.73% (inactive) | 
30 | CC(C)NC(=O)N1CCCC2(CCN(C(=O)c3cccn3C)CC2)C1 | -1.72% (inactive) | 
31 | Cc1cccc2cc(C#N)c(N3CCCC3)nc12 |  | 31.6 µM [activator] (active)
32 | COC(=O)c1c(-c2ccc(C)cc2)csc1N | -5.56% (inactive) | 
33 | CCOC(=O)N1CCN(Cc2nc3c(c(=O)n(C)c(=O)n3C)n2Cc2ccccc2)CC1 | -0.895% (inactive) | 
34 | Cc1ccc(S(=O)(=O)Nc2ccccc2CNc2c(C)n(C)n(-c3ccccc3)c2=O)cc1 | -1.54% (inactive) | 
35 | COc1ccccc1CNc1nc(-c2c(C)noc2C)nc2ccccc12 | 6.78% (inactive) | 
36 | Brc1cc(Br)c(Oc2cc(Br)c(Br)cc2Br)cc1Br | 12.2% (inactive) | 
37 | Cc1cc(=O)[nH]c(SCC(=O)N2c3ccccc3CC2C)n1 (stereo not drawn) | 3.13% (inactive) | 
38 | CCOC(=O)CSc1nnc(CNc2ccc(F)cc2)o1 | -0.588% (inactive) | 
39 | CC1(CCC(=O)OC2CCCCC2)OCCO1 | -2.62% [at 11 µM] (inactive) | 
40 | N#C/C(=C\c1ccc(O)c(O)c1)C(=O)NCc1ccccc1 | -10.1% (inactive) | 
41 | O=C(Nc1ccc(NC(=O)c2cccs2)cn1)c1ccco1 | 0.348% (inactive) | 
42 | CCCn1c(=O)c2[nH]c(-c3ccc(OCC(=O)NCCN)cc3)nc2n(CCC)c1=O | -19.8% (inactive) | 

Row | SMILES | activity change, negative = inhibition | Potency
43 | CC(C)c1cc(CN(C)C)c(O)c(C(C)(C)C)c1 | 1.81% [at 11 µM] (inactive) | 
44 | O=C(c1ccco1)N1CCC2(CC1)CN(c1ncccn1)C2 | -0.544% (inactive) | 
45 | COc1ccc(-c2nc3cnc(OC)nc3n(Cc3ccc(F)cc3)c2=O)cc1 | -3.6% (inactive) | 
46 | Oc1ccccc1CNCc1ccccc1O | -2.03% [at 11 µM] (inactive) | 
47 | S=c1c2[nH]cnc2ncn1CCSc1ncnc2nc[nH]c12 | -3.58% [at 11 µM] (inactive) | 
48 | CCCCCCCCCCCC(=O)O | -1.69% (inactive) | 
49 | O=C(COc1ncnc2ccccc12)NC(=O)NCc1ccccc1 | 2.77% (inactive) | 
50 | COC(=O)c1c(NC(=O)CSc2nc3c(c(=O)n(C)c(=O)n3C)n2C(C)C)sc(C)c1C | -2.6% (inactive) | 
51 | COc1ccc(CN2C(=O)CN=C2Nc2ccc(C)cc2C)cc1 | -1.44% (inactive) | 
52 | Cc1cnc(CNc2nc(-c3cccnc3)nc3ccccc23)cn1 | -7.89% (inactive) | 
53 | Cc1ccc(Br)cc1 | 1.28% (inactive) | 
54 | CC1=C(C(=O)Nc2ccccc2)C(c2cccs2)C(C#N)=C(SCC#N)N1 (stereo not drawn) | -27.6% (inactive) | 
55 | CCCCN(CCCC)C(=O)CCS(=O)(=O)c1ccc2c(c1)n(C)c(=O)c(=O)n2C | -3.15% (inactive) | 
56 | Fc1cccc(/C=N\N=C/c2cccc(F)c2)c1 | 1.39% (inactive) | 
57 | Cn1cc(-c2nc3cncnc3n(-c3ccccc3)c2=O)c2ccccc21 | 12.7% (inactive) | 
58 | O=C(Cl)c1ccc([N+](=O)[O-])cc1 | 0.785% (inactive) | 
59 | COc1ccc(C(=O)N2CCC3(CC2)CCN(c2ccccn2)CC3)cc1 | 2.71% (inactive) | 
60 | N#Cc1ccccc1-c1ccc2ncnc(NCc3cccnc3)c2c1 | -3.83% (inactive) | 
61 | COc1ccc(C[C@H](N)C(=O)N[C@@H]2[C@H](O)[C@H](n3cnc4c(N(C)C)ncnc43)O[C@@H]2CO)cc1 | -4.16% [at 26 µM] (inactive) | 
62 | COc1ccccc1CNc1ccnc(-c2c(C)noc2C)n1 | 3.49% (inactive) | 
63 | COc1ncc2nc(-c3ccc(Cl)cc3)c(=O)n(-c3ccccc3)c2n1 | -0.152% (inactive) | 
